Drawing on PubChem BioAssay (Tox21), this text covers Potency and outcome for 13 compounds.

SMILES strings stand for the structures. Records with an inconclusive call do not appear. The source holds several records for some structures; these can differ, active in one and inactive in another. Activity calls are given as the source filed them. Unless noted, the call rests on the fitted dose curve; in most records, active means well fitted curve in the direction sought with a large enough effect in the repeat runs; inconclusive means weak or mixed curves; inactive means no such curve, though single readings can be large; an effect the other way counts as inactive or inconclusive.

Experiment [1] in a line: qHTS assay to identify small molecule HDAC inhibitors (AID 1259364).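 Further: wild-type HCT-116 cells with endogenous class I/II HDAC activity; top concentration of the series differs between compounds; nearly all actives have a fitted effect of over 45% in size.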 A digest of the protocol:
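Read-out: luminescence of HDAC-Glo I/II reagent, 30 min RT, reflecting class I/II deacetylase activity in whole HCT-116 cells pre-exposed 2 h to DMSO-dissolved compounds.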

The nature of experiment [2]: qHTS assay to identify small molecule HDAC inhibitors - cell viability counter screen (AID 1259365). Further: series mostly up to about 92 µM; nearly all actives have a fitted effect of over 50% in size. A digest of the protocol: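 Measured quantity is CellTiter-Glo luminescence from wild-type HCT-116 cells after compound incubation of 2hr at 37C, 5% CO2; reagent developed 30min at room temperature.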
Background: Quantitative high-throughput screening tests each substance at several concentrations.

The nature of experiment [3]: qHTS assay to identify small molecule agonists of the sonic hedgehog signaling (Shh) pathway - cell viability counter screen (AID 1259366). Further: nearly all actives have a fitted effect of over 50% in size. Further: potency means the concentration at half of the fitted maximal effect. A digest of the protocol: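 In quantitative high-throughput format, 3T3 Gli1-Luc cells were exposed to compounds for 24hr and multiplexed for viability using CellTiter-Fluor, incubated 1hr at 37C before the fluorescence read.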
Experiment [4] in a line: qHTS assay to identify small molecule antagonists of the sonic hedgehog signaling (Shh) pathway - cell viability counter screen (AID 1259367). Further: nearly all actives have a fitted effect of over 55% in size. A digest of the protocol: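 Seed 3T3 Gli1-Luc cells at 2,000 per well; incubate 4 hr; add compound in DMSO, then conditioned medium; incubate at 37C with 5% CO2; add CellTiter-Fluor after 23 hr; read fluorescence 1 hr later.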
A short description of experiment [5]: qHTS assay to identify small molecule agonists of the sonic hedgehog signaling (Shh) pathway (AID 1259368; calls by dose curve;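 further: NIH/3T3-derived 3T3Gli1-Luc cells carrying a stable Gli1-driven firefly luciferase reporter; series mostly up to about 92 µM; nearly all actives have a fitted effect of over 15% in size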). Put shortly: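 A Gli1 transcriptional response element controlled firefly luciferase in 3T3Gli1-Luc cells. Compounds and a positive control were added 4 hr after plating, and cells were incubated a further 24 hr at 37 C before luminescence detection.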

Experiment [6] can be described thus: qHTS assay to identify small molecule antagonists of the sonic hedgehog signaling (Shh) pathway (AID 1259369; calls by dose curve; further: nearly all actives have a fitted effect of over 45% in size; further: potency means the concentration at half of the fitted maximal effect). Put shortly:
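For antagonist detection, the reporter line received test compounds together with conditioned medium, incubated 24hr at 37 C, 5% CO2, then luminescence was recorded following 30min room-temperature luciferase reagent incubation.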

Experiment [7] can be described thus: qHTS assay to identify small molecule agonists of the androgen receptor (AR) signaling pathway in the presence of an antagonist - cell viability counter screen (AID 1259379).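 Further: MDA-kb2 human breast cancer cells carrying an MMTV luciferase reporter; series mostly up to about 92 µM; nearly all actives have a fitted effect of over 25% in size.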 A digest of the protocol:
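Seed MDA-kb2 at 3,000 cells/well; incubate 5 hr, 37C, 0% CO2. Add nilutamide to 3.0uM final, then pin compounds at 15 concentrations. Incubate 16 hr. Add CellTiter-Fluor at 15 hr, read fluorescence after 1 hr.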

Experiment [8] is described as follows: qHTS assay to identify small molecule agonists of the estrogen receptor beta (ER-beta) signaling pathway - cell viability counter screen (AID 1259380). Further: nearly all actives have a fitted effect of over 30% in size. Further: potency means the concentration at half of the fitted maximal effect. Put shortly:
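CellTiter-Glo read, 30 min RT, same wells as bla assay; cells ER-beta-UAS-bla HEK293T; 16 hr compound, 37C; medium 2% charcoal-stripped FBS.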

Experiment [9] can be described thus: qHTS assay to identify small molecule antagonists of the estrogen receptor beta (ER-beta) signaling pathway - cell viability counter screen (AID 1259382). Further: nearly all actives have a fitted effect of over 55% in size. Further: potency means the concentration at half of the fitted maximal effect. A digest of the protocol:
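In this multiplexed counter screen, cells were seeded at 2,000 per well in medium with 2% charcoal-stripped FBS and incubated 6 hr before compound and 1nM final E2 were added. Sixteen hours later, ATP-based luminescence reported viability.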

Experiment [10] is described as follows: qHTS assay to identify small molecule agonists or antagonists of the thyroid stimulating hormone receptor (TSHR) signaling pathway - wild type cell line counter screen (AID 1259384; calls by dose curve). Put shortly: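 Wild-type Hek293 cells, 800/well, 18 h at 37C, then compound with Ro20-1724 for 30 min RT. cAMP by HTRF (cAMP-d2/anti-cAMP cryptate), 1 h RT, fluorescence read. 15 concentrations, triplicates.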

Experiment [11] can be described thus: qHTS assay to identify small molecule agonists of the estrogen receptor alpha (ER-alpha) signaling pathway in the presence of an antagonist - cell viability counter screen (AID 1259386).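 Further: series mostly up to about 92 µM; cells exposed to compounds for 22 h at 37 °C before the viability read; nearly all actives have a fitted effect of over 30% in size.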 A digest of the protocol: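 Viability counter screen using VM7Luc4E2 (full-length ER-alpha, four ERE-luciferase). The cells were treated with compounds alongside ICI-182,780 10.0nM for 22hr, and live-cell protease fluorescence was quantified with CellTiter-Fluor.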

Experiment [12] deals with Progesterone receptor (Homo sapiens) (UniProt P06401). Briefly: qHTS assay to identify small molecule agonists of the progesterone receptor (PR) signaling pathway (AID 1346784; calls by dose curve; further: nearly all actives have a fitted effect of over 30% in size). A digest of the protocol:
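Reporter assay, GripTite PR-UAS-bla HEK 293T cells: 16 hr exposure to DMSO-dissolved compounds at 37C, 5% CO2, in steroid-depleted (2% charcoal-stripped FBS) medium; beta-lactamase measured by FRET fluorescence.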

Experiment [13] shares this target. The experiment is described as follows: qHTS assay to identify small molecule antagonists of the progesterone receptor (PR) signaling pathway (AID 1346795; active means well fitted inhibition curve with a large enough effect in the signal ratio in the repeat runs, not every such curve was filed as active; the % refers to the signal ratio). Put shortly: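 Stimulus R5020 at 1 nM final; cells HEK293T PR-UAS-bla; medium with 2% charcoal-stripped FBS; compound exposure 16 hr at 37C, 5% CO2; detection by FRET beta-lactamase substrate, 2 hr, room temperature.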

For experiment [14], the target named is Estrogen receptor beta (Homo sapiens) (UniProt Q92731). Briefly: qHTS assay to identify small molecule agonists of the estrogen receptor beta (ER-beta) signaling pathway (AID 1259377; active means well fitted activation curve with a large enough effect in the signal ratio in the repeat runs, not every such curve was filed as active; the % refers to the signal ratio). A digest of the protocol: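 Reporter cells (HEK293T, ER-beta-UAS-bla) receive compounds or DMSO after a 6 hr pre-incubation. They then incubate 16 hr at 37C/5% CO2, and fluorescence from LiveBLAzer B/G substrate is measured after 2 hours at room temperature.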

In experiment [15] the target is Thyrotropin receptor (Homo sapiens) (UniProt P16473). Briefly: qHTS assay to identify small molecule antagonists of the thyroid stimulating hormone receptor (TSHR) signaling pathway (AID 1259385; calls by dose curve; further: nearly all actives have a fitted effect of over 20% in size). A digest of the protocol: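 TSHR-HEK293 cells (800/well) plated 18 h, then compounds with Ro20-1724 and TSH at 1.5 ng/mL final, 30 min at room temperature. cAMP quantified by HTRF (cAMP-d2/anti-cAMP-cryptate, 1 h); 15 concentrations in triplicate.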

In experiment [16] the target is Estrogen receptor (Homo sapiens) (UniProt P03372). The experiment is described as follows: qHTS assay to identify small molecule agonists of the estrogen receptor alpha (ER-alpha) signaling pathway in the presence of an antagonist (AID 1259383; calls by dose curve; further: top concentration of the series differs between compounds; nearly all actives have a fitted effect of over 15% in size). A digest of the protocol: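 Stably transfected VM7Luc4E2 reporter cells, kept 5 days in charcoal-stripped serum, received ICI-182,780 at 10.0nM final before compound addition. Following 22hr incubation at 37C and 5% CO2, luciferase signal was read by luminescence.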
Sequence of Estrogen receptor (Homo sapiens) (P03372 whole entry, looked up): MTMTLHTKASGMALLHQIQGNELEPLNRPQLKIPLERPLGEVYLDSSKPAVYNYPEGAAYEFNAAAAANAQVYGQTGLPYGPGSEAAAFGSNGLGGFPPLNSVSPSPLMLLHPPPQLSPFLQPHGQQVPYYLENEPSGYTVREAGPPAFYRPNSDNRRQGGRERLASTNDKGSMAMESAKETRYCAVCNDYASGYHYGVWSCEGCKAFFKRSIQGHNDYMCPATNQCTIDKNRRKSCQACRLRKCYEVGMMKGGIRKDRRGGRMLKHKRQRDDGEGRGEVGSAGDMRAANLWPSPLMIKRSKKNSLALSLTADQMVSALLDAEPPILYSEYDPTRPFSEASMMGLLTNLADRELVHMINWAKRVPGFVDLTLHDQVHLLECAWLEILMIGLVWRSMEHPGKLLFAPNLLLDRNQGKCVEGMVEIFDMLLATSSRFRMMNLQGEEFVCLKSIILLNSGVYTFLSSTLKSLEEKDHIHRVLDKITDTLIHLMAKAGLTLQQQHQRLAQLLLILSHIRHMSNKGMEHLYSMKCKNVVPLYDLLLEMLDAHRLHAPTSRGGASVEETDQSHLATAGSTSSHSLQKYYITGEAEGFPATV

Sequence of Estrogen receptor beta (Homo sapiens) (Q92731 whole entry, looked up): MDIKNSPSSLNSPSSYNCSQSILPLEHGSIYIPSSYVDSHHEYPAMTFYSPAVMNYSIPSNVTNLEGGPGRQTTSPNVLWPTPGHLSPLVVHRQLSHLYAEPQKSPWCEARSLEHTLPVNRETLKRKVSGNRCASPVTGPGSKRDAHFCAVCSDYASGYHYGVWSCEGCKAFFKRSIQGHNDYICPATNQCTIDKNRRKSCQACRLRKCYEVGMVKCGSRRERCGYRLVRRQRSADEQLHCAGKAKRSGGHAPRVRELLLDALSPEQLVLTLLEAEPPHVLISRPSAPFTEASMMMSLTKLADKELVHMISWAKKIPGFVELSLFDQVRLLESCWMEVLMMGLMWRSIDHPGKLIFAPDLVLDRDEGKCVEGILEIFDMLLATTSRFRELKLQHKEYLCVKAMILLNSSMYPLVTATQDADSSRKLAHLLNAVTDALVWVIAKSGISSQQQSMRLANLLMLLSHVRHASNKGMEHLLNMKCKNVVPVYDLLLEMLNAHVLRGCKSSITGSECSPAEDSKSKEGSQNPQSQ
Sequence of Thyrotropin receptor (Homo sapiens) (P16473 whole entry, looked up): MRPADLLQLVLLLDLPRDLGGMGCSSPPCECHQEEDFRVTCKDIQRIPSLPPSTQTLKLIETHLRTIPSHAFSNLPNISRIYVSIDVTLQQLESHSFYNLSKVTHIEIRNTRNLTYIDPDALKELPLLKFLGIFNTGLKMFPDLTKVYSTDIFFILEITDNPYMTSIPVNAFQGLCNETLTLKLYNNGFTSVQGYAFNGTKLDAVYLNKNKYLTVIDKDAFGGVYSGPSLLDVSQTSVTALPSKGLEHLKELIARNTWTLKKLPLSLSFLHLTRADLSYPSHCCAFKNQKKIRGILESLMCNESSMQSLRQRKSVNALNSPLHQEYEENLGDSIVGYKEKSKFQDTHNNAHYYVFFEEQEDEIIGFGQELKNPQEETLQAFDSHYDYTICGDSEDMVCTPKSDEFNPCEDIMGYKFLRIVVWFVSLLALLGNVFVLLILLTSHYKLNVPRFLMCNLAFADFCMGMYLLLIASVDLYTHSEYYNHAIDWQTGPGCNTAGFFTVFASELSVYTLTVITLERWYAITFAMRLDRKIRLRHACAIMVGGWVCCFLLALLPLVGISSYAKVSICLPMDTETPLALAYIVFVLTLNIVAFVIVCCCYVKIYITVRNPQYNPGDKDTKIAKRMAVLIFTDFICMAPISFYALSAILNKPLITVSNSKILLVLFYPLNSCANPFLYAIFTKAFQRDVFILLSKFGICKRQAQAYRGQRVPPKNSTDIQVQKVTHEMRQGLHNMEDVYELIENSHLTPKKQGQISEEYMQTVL
Sequence of Progesterone receptor (Homo sapiens) (P06401 whole entry, looked up): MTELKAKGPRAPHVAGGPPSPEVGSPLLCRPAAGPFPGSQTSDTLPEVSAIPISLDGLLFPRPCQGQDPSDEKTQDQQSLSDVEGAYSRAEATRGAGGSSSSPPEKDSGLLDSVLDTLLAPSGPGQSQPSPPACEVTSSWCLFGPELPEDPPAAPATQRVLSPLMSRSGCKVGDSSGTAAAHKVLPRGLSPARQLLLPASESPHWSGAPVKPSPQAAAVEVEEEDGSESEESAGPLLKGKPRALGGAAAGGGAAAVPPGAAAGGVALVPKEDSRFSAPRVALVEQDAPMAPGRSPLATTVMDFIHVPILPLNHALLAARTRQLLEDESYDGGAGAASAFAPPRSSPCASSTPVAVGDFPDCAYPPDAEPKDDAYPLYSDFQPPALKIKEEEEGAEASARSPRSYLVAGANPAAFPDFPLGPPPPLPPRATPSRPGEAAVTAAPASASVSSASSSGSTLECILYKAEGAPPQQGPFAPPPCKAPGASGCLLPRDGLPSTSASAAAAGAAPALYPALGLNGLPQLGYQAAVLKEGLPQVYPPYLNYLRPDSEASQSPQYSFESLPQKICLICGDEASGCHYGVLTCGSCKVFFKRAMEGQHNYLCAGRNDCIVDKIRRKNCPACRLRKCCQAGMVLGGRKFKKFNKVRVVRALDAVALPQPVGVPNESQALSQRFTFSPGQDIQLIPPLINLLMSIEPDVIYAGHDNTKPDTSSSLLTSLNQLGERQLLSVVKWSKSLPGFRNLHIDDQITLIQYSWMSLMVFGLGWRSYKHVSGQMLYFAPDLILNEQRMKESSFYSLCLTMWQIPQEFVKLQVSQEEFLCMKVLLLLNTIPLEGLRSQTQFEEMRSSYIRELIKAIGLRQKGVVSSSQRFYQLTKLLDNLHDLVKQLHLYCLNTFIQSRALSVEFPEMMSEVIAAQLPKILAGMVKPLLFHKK

Turning to `CCCCC(CC)COC(=O)CS` (centres undefined), the Potency entry in experiment [1], in [3], in [4], in [6], in [7] and in experiment [8] was “inactive” throughout. In addition, the Potency entry in [9], in [11], in experiment [12] and in experiment [13] was “inactive” throughout. In addition, the call in experiment [2], in experiment [5] and in experiment [10] was inactive.
Regarding `CC1CCC2CC1C2(C)C` (centres undefined), the Potency entry in [1], in experiment [3], in experiment [6], in experiment [14], in experiment [7] and in experiment [8] was “inactive” each time. The Potency result in experiment [9], in [15], in experiment [11], in experiment [12] and in [13] was “inactive” each time. For the same compound, the outcome in experiment [2], in experiment [5] and in [10] was inactive.
For `CCCCCCCCCCCCCCCO`, the Potency entry in [1], in experiment [14], in [7], in experiment [8], in experiment [9] and in experiment [15] was “inactive” each time. Moreover, the Potency entry in experiment [11], in [12] and in experiment [13] was “inactive” each time. Besides, the compound was called inactive in experiment [2], in [5] and in [10]. Besides, the Potency is 30.9 µM (active) and inactive in experiment [3]; 27.5 µM (active) and inactive in experiment [6].
Take `C=C(C)C(=O)OCCOCCOCCOC(=O)C(=C)C`: the Potency result in experiment [1], in experiment [3], in experiment [4], in experiment [7], in experiment [8] and in [9] was “inactive” in each case. For the same compound, the Potency entry in experiment [15], in experiment [11], in experiment [12] and in [13] was “inactive” each time. Moreover, the result in [2], in experiment [5] and in [10] was inactive.
Regarding `CCCC(C)=O`, the Potency entry in [1], in experiment [3], in experiment [4], in experiment [6], in experiment [7] and in experiment [8] was “inactive” each time. Further, the Potency entry in experiment [9], in experiment [11], in experiment [12] and in experiment [13] was “inactive” throughout. For the same compound, the call in experiment [2] and in experiment [5] was inactive.
For `C=C(C)C(=O)O[C@H]1C[C@@H]2CC[C@@]1(C)C2(C)C`, the Potency entry in experiment [1], in experiment [3], in experiment [4], in experiment [6], in [7] and in [16] was “inactive” each time. Besides, the Potency result in experiment [11] and in [12] was “inactive” each time. The call in experiment [2], in experiment [5] and in experiment [10] was inactive. Further, the Potency was 4.3 µM (active) and inactive in experiment [8]; 7.65 µM (active) and inactive in experiment [9].
Consider `O=C(CC(C(=O)OC1CCCCC1)S(=O)(=O)O)OC1CCCCC1` (centres undefined), for which the Potency result in experiment [1], in experiment [3], in [6], in [14], in experiment [7] and in experiment [8] was “inactive” in each case. Also, the Potency entry in experiment [9], in experiment [11], in experiment [12] and in [13] was “inactive” throughout. The call in [2], in experiment [5] and in [10] was inactive.
Consider `O=C(O)c1ccc(C(=O)O)cc1`, for which the Potency entry in experiment [1], in experiment [3], in [6], in [7], in [8] and in [9] was “inactive” each time. Besides, the Potency result in [11], in experiment [12] and in experiment [13] was “inactive” each time. Also, the compound was called inactive in experiment [2], in [5] and in experiment [10].
Take `O=C(O)c1cc(C(=O)O)cc(S(=O)(=O)O)c1`: the Potency entry in experiment [1], in experiment [3], in experiment [4], in [6], in [7] and in [8] was “inactive” each time. Moreover, the Potency result in [9], in experiment [15], in experiment [11], in [12] and in experiment [13] was “inactive” throughout. Besides, the compound was called inactive in experiment [2], in [5] and in experiment [10].
Regarding `COS(C)(=O)=O`, the Potency entry in [1], in [3], in experiment [6], in experiment [7], in experiment [8] and in experiment [9] was “inactive” in each case. In addition, the Potency result in experiment [16] and in experiment [11] was “inactive” each time. Moreover, the compound was classed as inactive in experiment [2], in experiment [5] and in [10].
Take `CCC(O)OCCCOC` (centres undefined): the Potency result in [1], in [6], in experiment [14], in [7], in experiment [8] and in experiment [9] was “inactive” each time. Also, the Potency entry in experiment [15], in [11], in experiment [12] and in [13] was “inactive” each time. For the same compound, the call in [2], in [5] and in experiment [10] was inactive. In addition, the Potency in experiment [3] was 22.2 µM (active) and inactive.
Regarding `CC(C)CC(=O)CC(C)C`, the Potency result in experiment [1], in [3], in [4], in experiment [6], in experiment [14] and in [7] was “inactive” each time. In addition, the Potency result in experiment [8], in experiment [9], in experiment [11], in [12] and in [13] was “inactive” each time. The outcome in experiment [2] and in [5] was inactive.
Regarding `O=S(=O)(O)c1ccc2ccccc2c1`, the Potency entry in experiment [1], in [3], in experiment [4], in experiment [6], in experiment [7] and in experiment [8] was “inactive” each time. Moreover, the Potency result in experiment [9], in experiment [16], in experiment [11] and in experiment [12] was “inactive” in each case. Further, the outcome in experiment [2], in experiment [5] and in experiment [10] was inactive.
